# Most compounds without a hit are left out; they make up all but 1.1% or so of the library.
# AGP1 TOR yeast = modulators of TOR pathway AGP1-GFP in S. cerevisiae; S. cerevisiae AGP1-GFP multiplex flow cytometry, 3 h; GFP as percent of DMSO wells; GFP response vs DMSO, % at 10 µM; 320,000 tested, 0.02% active;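 active means GFP response relative to DMSO above a set limit, near screen average plus 3 SD, cut at about 150% in these data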;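 further: median GFP channel fluorescence of the gated AGP1 strain per well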
# RPL19A-GFP yeast = yeast TOR pathway RPL19A-GFP modulation. 330,000 tested, 0.3% active. S. cerevisiae RPL19A-GFP strain, flow cytometry, 3 h; stronger effect = lower value. percent response vs DMSO, % at 10 µM;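 active means percent response vs DMSO below 50%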;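 further: median channel GFP fluorescence of the barcoded RPL19A-GFP strain; ratio of sample median GFP to plate DMSO average so 100% = DMSO; lower means less RPL19A-GFP as with rapamycin TOR inhibition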
# CIT2-GFP yeast = modulators of TOR pathway CIT2-GFP in S. cerevisiae. S. cerevisiae CIT2-GFP strain, flow cytometry, 3 h; 100 means same as DMSO wells. GFP response vs DMSO, % at 10 µM. 320,000 tested, 0.065% active;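 active means GFP response relative to DMSO above a set limit, near the screen mean plus 3 SD, cut at about 150% in these data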;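 further: ratio of well median GFP fluorescence to mean of DMSO wells on the plate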
# VLA-4 inh = inhibition in a human VLA-4 binding assay; P13612; VLA-4 expressing cells, ligand binding flow cytometry; inhibition, % (about 7 µM as worked out from the volumes in the protocol); 330,000 tested, 0.2% active; in the data active means inhibition above about 50%
# Target sequence (P13612 whole entry, looked up): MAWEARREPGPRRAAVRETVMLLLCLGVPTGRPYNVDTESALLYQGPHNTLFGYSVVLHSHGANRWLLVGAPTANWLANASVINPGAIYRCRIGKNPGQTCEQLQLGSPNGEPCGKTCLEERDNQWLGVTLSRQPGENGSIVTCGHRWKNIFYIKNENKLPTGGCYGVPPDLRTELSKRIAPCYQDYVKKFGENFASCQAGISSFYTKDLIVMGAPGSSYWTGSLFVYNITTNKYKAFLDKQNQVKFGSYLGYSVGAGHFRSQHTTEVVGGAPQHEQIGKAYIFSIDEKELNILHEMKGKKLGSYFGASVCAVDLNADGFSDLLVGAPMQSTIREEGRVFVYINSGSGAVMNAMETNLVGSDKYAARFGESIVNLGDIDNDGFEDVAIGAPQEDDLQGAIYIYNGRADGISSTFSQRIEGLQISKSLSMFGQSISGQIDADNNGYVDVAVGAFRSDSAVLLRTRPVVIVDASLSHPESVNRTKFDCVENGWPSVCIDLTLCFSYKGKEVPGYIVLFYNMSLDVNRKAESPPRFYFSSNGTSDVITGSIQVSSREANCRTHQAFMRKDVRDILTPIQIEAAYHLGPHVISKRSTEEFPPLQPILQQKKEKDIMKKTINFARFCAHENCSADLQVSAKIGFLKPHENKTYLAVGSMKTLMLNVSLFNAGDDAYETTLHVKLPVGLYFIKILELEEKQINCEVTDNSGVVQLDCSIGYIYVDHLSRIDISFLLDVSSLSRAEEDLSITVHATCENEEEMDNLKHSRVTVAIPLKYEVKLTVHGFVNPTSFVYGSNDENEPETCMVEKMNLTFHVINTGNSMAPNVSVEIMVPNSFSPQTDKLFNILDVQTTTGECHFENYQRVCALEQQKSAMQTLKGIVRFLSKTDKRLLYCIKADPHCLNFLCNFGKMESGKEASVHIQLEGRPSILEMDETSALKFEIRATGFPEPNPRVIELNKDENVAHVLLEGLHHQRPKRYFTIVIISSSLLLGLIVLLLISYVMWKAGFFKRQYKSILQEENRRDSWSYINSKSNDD
# LAP4 TOR yeast = yeast TOR pathway LAP4-GFP modulation; S. cerevisiae LAP4-GFP multiplex, flow cytometry GFP, 3 h; median GFP as percent of DMSO wells; GFP response vs DMSO, % at 10 µM; 320,000 tested, 0.34% active; AID 2023;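 active means GFP response vs DMSO above a set limit, about the screen mean plus 3 SD, cut at about 150% in these data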
# MEP2 TOR yeast = yeast TOR pathway MEP2-GFP modulation | S. cerevisiae MEP2-GFP strain, flow cytometry GFP, 3 h; 100% = DMSO control level | GFP response vs DMSO, % at 10 µM | 330,000 tested, 0.51% active | AID 2016;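 active means GFP response versus DMSO above a set limit, roughly screen mean plus 3 SD, cut at about 180% in these data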;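 further: median GFP fluorescence of the barcode-gated MEP2-GFP cells per well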
# LAP4-GFP pick2 = yeast LAP4-GFP modulation, second cherry pick | AID 2621 | S. cerevisiae LAP4-GFP strain, flow cytometry GFP, 3 h | shares compounds with LAP4 TOR yeast | GFP response vs DMSO, % at 10 µM | 590 tested, 20% active;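 active means GFP signal as percent of the solvent control above about 150%, meaning raised reporter expression, limit read from the data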;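 further: ratio of well median GFP fluorescence to plate DMSO mean so 100% = DMSO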
# MEP2 cherry2 = second confirmation of modulators of TOR reporter MEP2-GFP in yeast; shares compounds with LAP4 TOR yeast; S. cerevisiae MEP2-GFP strain, flow cytometry GFP, 3 h; GFP response vs DMSO, % at 10 µM; 590 tested, 10% active;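 active means GFP signal above 150% of the solvent control wells, that is a rise of more than half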;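 further: median channel GFP fluorescence of all gated yeast cells per well; ratio of median GFP to plate DMSO average so 100% = DMSO level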
# RPL19A-GFP pick2 = yeast RPL19A-GFP TOR reporter modulation, second cherry pick; AID 2623; GFP response vs DMSO, % at 10 µM; 590 tested, 3% active; S. cerevisiae RPL19A-GFP strain, flow cytometry GFP, 3 h; stronger effect = lower value; 100% means same as DMSO wells; shares compounds with LAP4 TOR yeast;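 active means under 65% GFP response relative to DMSO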;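 further: median GFP channel fluorescence per well over the all cells gate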
# CIT2-GFP pick2 = second confirmation of modulators of TOR reporter CIT2-GFP in yeast; shares compounds with LAP4 TOR yeast; S. cerevisiae CIT2-GFP strain, flow cytometry GFP, 3 h; DMSO control wells read 100%; GFP response vs DMSO, % at 10 µM; 590 tested, 8% active; AID 2624;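 active means GFP response vs DMSO above about 150%, limit read from the data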;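 further: median green fluorescence per well over all gated yeast cells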
# AGP1 GFP CP2 = yeast AGP1-GFP TOR reporter modulation, second cherry pick; 590 tested, under 10 active; S. cerevisiae AGP1-GFP strain, flow cytometry GFP, 3 h; shares compounds with LAP4 TOR yeast; percent response vs DMSO, % at 10 µM;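 active means over 150 percent of DMSO response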;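 further: median GFP channel fluorescence over all cells without mother daughter split; sample median GFP divided by mean DMSO control so 100% equals DMSO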
# Yeast autofluor = yeast s288c autofluorescence artifact, counter-screen. shares compounds with LAP4 TOR yeast. S. cerevisiae s288c, 520 nm autofluorescence, flow cytometry, 3 h; stronger effect = higher value; zero means same as solvent-only cells. fluorescence change (kMESF span) at 33 µM. 610 tested, under 10 active. AID 2757;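 active means fluorescence span over the dose series, or activity score, above about 33, limit read from the data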
# * = called active by the depositor; ? = inconclusive; · = not tested or not shown.
SMILES,AGP1 TOR yeast,RPL19A-GFP yeast,CIT2-GFP yeast,VLA-4 inh,LAP4 TOR yeast,MEP2 TOR yeast,LAP4-GFP pick2,MEP2 cherry2,RPL19A-GFP pick2,CIT2-GFP pick2,AGP1 GFP CP2,Yeast autofluor
COc1ccc(CCNC2=C(Cl)C(=O)N(CCc3ccccc3)C2=O)cc1OC,97,98,90,4,109,112,·,·,·,·,·,0
CCOC(=O)N1CCN(C(=O)c2ccc(NC(C)=O)cc2)CC1,95,95,92,0,99,99,·,·,·,·,·,·
O=C1C(Cl)=C(Nc2ccccc2O)C(=O)N1CCc1ccccc1,97,103,98,-45,99,104,·,·,·,·,·,0.4
CCn1ncc(CN2CCC(Oc3cc(C(=O)NC4CC4)ccc3OC)CC2)c1C,95,110,96,-3,86,104,·,·,·,·,·,·
CC(=O)N(C1=C(Cl)C(=O)c2ccccc2C1=O)C1CCCCC1,8,8.2*,68,4,45,69,·,·,·,·,·,7.1
CC(C)CC(=O)NC(=S)Nc1nc(-c2ccccc2)cs1,25,62,79,-15,97,138,98,96,100,106,98,0
CCCS(=O)(=O)Nc1cccc(-c2ccc3nnc(C)n3n2)c1,99,93,96,-2,75,100,·,·,·,·,·,·
COc1cccc(C(=O)Nn2cnnc2)c1,108,96,95,2,105,94,·,·,·,·,·,·
Fc1ccccc1N=C1NN=C(c2ccccc2)CS1,99,112,105,3,109,104,·,·,·,·,·,·
O=C(COC(=O)/C=C/c1ccc(S(=O)(=O)N2CCOCC2)cc1)Nc1ccccc1F,108,103,116,2,100,114,·,·,·,·,·,·
COC(=O)c1cn(C(=O)c2ccc(C)c(C)c2)c2ccccc12,91,88,78,13,151*,86,98,100,98,100,100,·
O=C(Nc1cccc(-c2csc(Nc3ccccc3)n2)c1)c1ccccc1,82,98,90,5,153*,98,109,103,97,92,93,0.1
CCOc1ccc(NC(=O)CCC(=O)NNC(=O)COc2ccc(C)cc2)cc1,107,99,107,0,102,101,·,·,·,·,·,·
N#Cc1c(SCC(N)=O)nc(-c2ccccc2)c2c1CCCC2,87,87,92,-13,91,94,·,·,·,·,·,·
CC(C)CN1CCN(C(=O)CCc2nnc(Cc3c[nH]c4ccccc34)o2)[C@@H](C)C1=O,?,?,112,-5,63,92,·,·,·,·,·,·
Cc1cccc(OCCN2CSC(=S)N(C)C2)c1,103,84,83,-8,160*,99,·,·,·,·,·,0.3
CCN(c1ccc(NC(=O)COC(=O)c2cccs2)cc1)C(C)C,99,98,99,9,97,98,·,·,·,·,·,·
C[C@H](NC(=O)c1[nH]cnc1C(=O)Nc1ccc(Cl)cc1)C(=O)OC(C)(C)C,86,97,89,30,158*,90,109,108,93,96,95,·
O=C(/C=C/c1ccccn1)c1ccc(Br)cc1O,88,87,81,-12,155*,84,165*,119,91,96,95,1.5
O=C(Oc1oc(-c2ccco2)nc1C=Nc1ccccc1)c1ccoc1,72,91,87,23,217*,87,·,·,·,·,·,-9.6
CN1CCN(C(c2ccccn2)c2cc(Cl)c3cccnc3c2O)CC1 (stereo not drawn),98,97,96,12,133,100,·,·,·,·,·,·
COc1ccc(S(=O)(=O)NCCc2cn3nc(C)c(C)nc3n2)cc1F,23,62,98,2,85,120,98,100,99,100,98,·
CC(C)(C)OC(=O)C[C@@H]1C/C=C\C[C@@H](CC(=O)NCCO)C(=O)NC[C@@H](c2ccccc2)OC1=O,97,98,93,13,99,97,·,·,·,·,·,·
COc1cc(C(=O)NCc2ccc(S(N)(=O)=O)cc2)ccc1OCC(=O)N1CCOCC1,99,93,95,43,97,99,·,·,·,·,·,·
O=C(CBr)N1CCc2ccccc2C(c2ccccc2)C1 (stereo not drawn),100,97,92,-1,97,92,·,·,·,·,·,·
SMILES,AGP1 TOR yeast,RPL19A-GFP yeast,CIT2-GFP yeast,VLA-4 inh,LAP4 TOR yeast,MEP2 TOR yeast,LAP4-GFP pick2,MEP2 cherry2,RPL19A-GFP pick2,CIT2-GFP pick2,AGP1 GFP CP2,Yeast autofluor
COc1ccc(N=Cc2nc(-c3ccccc3)oc2OC(C)=O)cc1,101,103,89,13,120,98,·,·,·,·,·,0
Cc1ccc(N=C2C(=O)Nc3ccccc32)cc1C,93,103,96,10,90,102,·,·,·,·,·,·
Cc1cc(C)nc(Nc2n[nH]c(COc3ccccc3)n2)n1,25,62,101,20,88,167,101,107,99,104,96,·
CCN1/C(=C/C(C)=C/c2sc3ccccc3[n+]2CC)Sc2ccccc21,69,50,61,·,188*,102,·,·,·,·,·,2.1
COc1ccc(CCNC(=O)C2CCN(C(=O)c3ccccc3)CC2)cc1,103,108,110,10,83,102,·,·,·,·,·,·
O=C(/C=C/c1ccccn1)c1cc(Br)ccc1O,67,69,57,22,212*,80,·,·,·,·,·,1.1
CC(Oc1ccc2ccccc2c1)C(=O)NNC(=O)Nc1ccccc1 (stereo not drawn),94,119,84,-10,79,107,·,·,·,·,·,·
